PubChem BioAssay (NCATS)
Inconclusive results are not listed. Entries that show only a call come without a potency. Active and inactive are the calls of the source. Unless noted, the call rests on the fitted dose curve; in most records, active means well fitted curve in the direction sought with a large enough effect; inconclusive means small, poorly fitted or top-dose-only effect, or another doubt; inactive means no such curve, though single readings can be large; an effect the other way counts as inactive or inconclusive.

Columns and labels:
[1] = biological target: Cytochrome P450 3A4 (Homo sapiens) (UniProt P08684); assay: qHTS Assay for Inhibitors and Substrates of Cytochrome P450 3A4 (AID 884); further: nearly all actives have a fitted effect of over 50% in size
Outline: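 Luminescent readout of luciferin produced by CYP3A4 (20 nM) dealkylation of Luciferin-PPXE, 25 uM (its KM). NADPH-driven reaction ran 60 min at RT after 10 min compound preincubation; data scaled to 57 uM ketoconazole as 100% inhibition.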

[2] = Confirmation and Secondary Assay for Modulators of Hemoglobin Beta Chain Splicing at IVS2 654 locus (AID 910);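 further: per-well total GFP intensity by laser scanning cytometry after 2-day treatment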
Outline: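 HeLa cells stably carrying EGFP interrupted by mutant beta-globin IVS2-654 intron (CMV-driven) were treated with compound for 2 days at 37C; corrected splicing was scored as total peak GFP intensity per well (488 nm excitation, 500-520 nm emission).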

[3] = Confirmation and Secondary Assay for Modulators of Hemoglobin Beta Chain Splicing at IVS2 705 locus (AID 930);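 further: HeLa cells stably expressing the EGFP-705 splicing reporter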
Outline: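 HeLa cells stably carrying EGFP interrupted by mutant beta-globin IVS2-705 intron (CMV-driven) were seeded at 500 cells/well, treated next day with compound for 2 days at 37C; corrected splicing restores EGFP, read as total peak GFP intensity per well.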

[4] = biological target: Ubiquitin carboxyl-terminal hydrolase 1 (Homo sapiens) (UniProt O94782); assay: Inhibitors of USP1/UAF1: Pilot qHTS (AID 504865);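 further: rhodamine fluorescence freed from ubiquitin-rhodamine substrate followed over time; top concentration of the series differs between compounds; nearly all actives have a fitted effect of over 35% in size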
Outline: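 Kinetic fluorescence assay: 1nM USP1/UAF1, 15 min compound preincubation, then 150nM Ub-Rho; 480/540 nm.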

[5] = S16 Schwann cell viability assay (CellTiter-Glo assay) (AID 624031);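 further: cellular ATP luminescence as a viability measure; nearly all actives have a fitted effect of over 70% in size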
Outline: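 Native S16 rat Schwann cells in DMEM/10% FBS without phenol red were incubated overnight, then exposed to compounds for 24 h at 37 °C/5% CO2. Viability was read as ATP luminescence (CellTiter-Glo), normalized to no-cell wells and DMSO (0%).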

[6] = S16 Schwann cell PMP22 intronic element beta-lactamase assay (AID 624044; calls by dose curve; further: nearly all actives have a fitted effect of over 15% in size; further: potency means the concentration at half of the fitted maximal effect); details: S16 rat Schwann cells, PMP22 element beta-lactamase FRET, 24 h; ratio activity, negative = inhibition: at 38.3 µM (top of the series)
Outline: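 Beta-lactamase reporter under a PMP22 intronic regulatory element in stable S16 rat Schwann cells; 24 h compound exposure. 460 nm blue signal normalized between DMSO (0%) and potassium clavulanate, with 535 nm FRET tracking viability; curves classed by r2 and response.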

DFO2036 = assay: qHTS profiling for inhibitors of Plasmodium falciparum proliferation (AID 504749); further: nearly all actives have a fitted effect of over 60% in size; further: potency means the concentration at half of the fitted maximal effect; details: P. falciparum in erythrocytes, SYBR Green DNA, 72 h; series mostly up to 28.7 µM
Outline: (§1)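 Quantitative HTS: compounds pinned into medium, infected erythrocytes added (0.3% parasitemia, 2.5% hematocrit), 72 h culture at 37 C under 5% CO2. Saponin/Triton lysis with SYBR Green I, overnight RT, then fluorescence read.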

TAB109 = assay: as above; details: P. falciparum in erythrocytes, SYBR Green DNA, 72 h; series mostly up to 28.7 µM
Outline: as §1

[7] = S16 Schwann cell PMP22 intronic element firefly luciferase assay (AID 624032); further: nearly all actives have a fitted effect of over 30% in size; further: potency means the concentration at half of the fitted maximal effect
Outline: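 Rat S16 Schwann cells stably carrying a PMP22 intronic element-driven Fluc reporter were seeded overnight, then exposed to compounds for 24 h at 37 °C. Luminescence was normalized to PTC124 (positive control) and DMSO (0% activity).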

Sequence of Ubiquitin carboxyl-terminal hydrolase 1 (Homo sapiens) (O94782 whole entry, looked up): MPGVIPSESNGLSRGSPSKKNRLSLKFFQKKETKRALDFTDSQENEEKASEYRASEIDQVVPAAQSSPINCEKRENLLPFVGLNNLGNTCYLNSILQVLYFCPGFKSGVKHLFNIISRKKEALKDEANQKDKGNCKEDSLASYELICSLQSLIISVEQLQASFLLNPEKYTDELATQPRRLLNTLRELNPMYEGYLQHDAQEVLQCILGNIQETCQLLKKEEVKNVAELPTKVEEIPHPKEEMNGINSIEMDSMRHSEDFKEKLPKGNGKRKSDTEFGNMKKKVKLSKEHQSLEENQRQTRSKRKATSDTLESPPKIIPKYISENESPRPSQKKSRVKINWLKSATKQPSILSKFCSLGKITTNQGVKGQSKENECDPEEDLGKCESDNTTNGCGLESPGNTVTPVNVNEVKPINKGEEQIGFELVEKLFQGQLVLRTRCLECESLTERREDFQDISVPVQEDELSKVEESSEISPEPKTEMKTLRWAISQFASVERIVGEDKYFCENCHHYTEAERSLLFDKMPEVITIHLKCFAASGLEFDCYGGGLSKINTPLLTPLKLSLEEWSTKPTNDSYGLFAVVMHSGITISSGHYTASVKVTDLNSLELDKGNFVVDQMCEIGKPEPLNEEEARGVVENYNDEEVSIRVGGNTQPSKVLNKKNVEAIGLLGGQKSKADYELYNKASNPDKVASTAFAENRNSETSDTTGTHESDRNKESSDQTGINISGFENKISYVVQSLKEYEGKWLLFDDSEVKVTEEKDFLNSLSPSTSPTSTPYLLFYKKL
Sequence of Cytochrome P450 3A4 (Homo sapiens) (P08684 whole entry, looked up): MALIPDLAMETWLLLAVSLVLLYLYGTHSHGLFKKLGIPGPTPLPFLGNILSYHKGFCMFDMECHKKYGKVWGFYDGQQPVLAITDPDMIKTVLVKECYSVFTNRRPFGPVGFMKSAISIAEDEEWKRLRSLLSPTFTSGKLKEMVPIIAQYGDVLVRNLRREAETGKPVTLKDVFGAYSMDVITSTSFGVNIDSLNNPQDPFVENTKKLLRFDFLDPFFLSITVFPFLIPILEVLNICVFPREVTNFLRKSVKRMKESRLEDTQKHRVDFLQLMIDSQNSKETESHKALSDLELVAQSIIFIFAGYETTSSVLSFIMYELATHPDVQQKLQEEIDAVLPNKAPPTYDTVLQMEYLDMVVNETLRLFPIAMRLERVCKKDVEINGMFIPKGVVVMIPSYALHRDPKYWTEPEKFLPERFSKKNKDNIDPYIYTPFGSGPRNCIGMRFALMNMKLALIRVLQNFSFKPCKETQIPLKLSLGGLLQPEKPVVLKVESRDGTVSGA

Structure (SMILES)	Potency [1]	Potency [2]	Potency [3]	Potency [4]	Potency [5]	Potency [6]	Potency (DFO2036)	Potency (TAB109)	Potency [7]
OCCN1CC(O)C(O)C(O)C1CO (stereo not drawn)	inactive	inactive	inactive	inactive	inactive	inactive	inactive	inactive	–
CC[C@@H](C)C(N)C(=O)O (stereo partly drawn)	–	–	–	–	inactive	–	inactive	inactive	inactive
COC(c1ccccc1)(c1ccccc1)C(Oc1nc(C)cc(C)n1)C(=O)O (stereo not drawn)	–	–	–	inactive	inactive	inactive	inactive	inactive	inactive
NC(=O)NC(CCC(=O)O)C(=O)O (stereo not drawn)	–	–	–	–	inactive	inactive	inactive	inactive	inactive
CCCCN1CC(O)C(O)C(O)C1CO (stereo not drawn)	–	–	–	inactive	inactive	inactive	inactive	inactive	inactive
CC(=O)NC[C@@H]1CN(c2ccc(N3CCOCC3)c(F)c2)C(=O)O1	–	–	–	inactive	inactive	inactive	inactive	inactive	inactive
CNC(=O)C(N)CSC(C)C1=C(C)c2cc3[n-]c(cc4nc(cc5[n-]c(cc1n2)c(C)c5CCC(=O)O)C(CCC(=O)O)=C4C)c(C)c3C(C)SCC(N)C(=O)NC.[Fe+2] (stereo not drawn)	–	–	–	inactive	inactive	inactive	inactive	inactive	inactive
CC(=O)N[C@H]1[C@H](O[C@@H]2c3ccc(c(Cl)c3)Oc3cc4cc(c3O[C@@H]3O[C@H](CO)[C@@H](O)[C@H](O)C3C)Oc3ccc(cc3Cl)C[C@H]3NC(=O)[C@@H](N)c5ccc(O)c(c5)Oc5cc(O)cc(c5)[C@H](NC3=O)C(=O)N[C@H]4C(=O)N[C@H]3C(=O)N[C@@H]2C(=O)N[C@@H](C(=O)O)c2cc(O)cc(O[C@H]4O[C@H](CO)[C@@H](O)C(O)[C@@H]4O)c2-c2cc3ccc2O)O[C@H](CO)[C@@H](O)[C@@H]1O (stereo partly drawn)	–	–	–	–	inactive	inactive	inactive	–	inactive
O=C(OC[C@@H]1O[C@@](O)(COC(=O)c2cccnc2)[C@H](OC(=O)c2cccnc2)[C@H]1OC(=O)c1cccnc1)c1cccnc1	–	–	–	inactive	inactive	inactive	inactive	–	2560 nM (active)
C=CCn1c(=O)n(C2OC(CO)C(O)C2O)c2nc(N)[nH]c(=O)c21 (stereo not drawn)	–	–	–	–	inactive	inactive	inactive	inactive	inactive
C[C@H]1OC(OC2C(O)[C@@H](O)C(OC3C(O)[C@@H](O)C(O)O[C@@H]3CO)O[C@@H]2CO)[C@H](O)C(O)C1N[C@H]1C=C(CO)[C@@H](O)[C@H](O)C1O (stereo partly drawn)	–	–	–	inactive	inactive	inactive	inactive	inactive	inactive
CC1OC(OC2CCC3(C)C(CCC4C3CC(O)C3(C)C(C5=CC(=O)OC5)CCC43O)C2)CC(O)C1OC1CC(O)C(OC2CC(O)C(OC3OC(CO)C(O)C(O)C3O)C(C)O2)C(C)O1 (stereo not drawn)	–	–	–	inactive	inactive	inactive	inactive	inactive	inactive
CC(=O)NC1[C@H]([C@H](O)[C@H](O)CO)OC(C(=O)O)=C[C@H]1N=C(N)N (stereo partly drawn)	–	–	–	inactive	inactive	inactive	inactive	inactive	–
NC[C@@H]1O[C@H](OC2[C@@H](CO)O[C@@H](OC3[C@H](O)[C@H](N)C[C@H](N)[C@H]3OC3O[C@H](CO)[C@@H](O)[C@H](O)[C@@H]3N)[C@H]2O)C(N)[C@H](O)[C@@H]1O (stereo partly drawn)	–	–	–	–	inactive	inactive	inactive	inactive	inactive
CC1OC(OCC2OC(Oc3c(-c4ccc(OCCO)c(OCCO)c4)oc4cc(OCCO)cc(O)c4c3=O)C(O)C(O)C2O)[C@@H](O)C(O)C1O (stereo partly drawn)	inactive	inactive	inactive	inactive	inactive	inactive	inactive	inactive	inactive
COc1cccc(OC)c1C(=O)NC1C(=O)N2C1SC(C)(C)C2C(=O)O (stereo not drawn)	inactive	inactive	inactive	–	inactive	inactive	inactive	inactive	–
CCC(C(=O)O)C1OC(C(C)C(O)C(C)C(=O)C(CC)C2OC3(C=CC(O)C4(CCC(C)(C5CCC(O)(CC)C(C)O5)O4)O3)C(C)CC2C)C(C)CC1C (stereo not drawn)	–	–	–	inactive	–	6300 nM (active)	126 nM (active)	112 nM (active)	102 nM (active)
